# Data: PubChem BioAssay (NCATS)
# Unmarked numbers belong to inactive results.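 How the source made its calls: active means calcium activation more than 3 SD above the typical response in the agonist read; inactive means the rest.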
# Molecular target: Thyrotropin-releasing hormone receptor (Homo sapiens) (UniProt P34981)
# Test: qHTS for Small Molecule Agonists and Allosteric Enhancers of Human TRH Receptor: Validation Screen for Agonists (AID 493127);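 further: intracellular calcium rise by fluo-8 fluorescence before TRH EC20 addition; 0% is about no effect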
# Details: TRH receptor agonist cell assay; at 2 µM; hits give high values
# Source text: NIH Chemical Genomics Center [NCGC]
# NIH Molecular Libraries Probe Centers Network [MLPCN]
# Assay Submitter (PI): Marvin Gershengorn
# This project aims to identify small drug-like molecules that activate (agonists) the thyrotropin releasing hormone (TRH) receptor (TRHR) or enhance its TRH-stimulated activity (allosteric enhancers). TRHR, a drug-accessible cell surface receptor expressed in specific brain regions, and its ligand TRH have been implicated in several central nervous system disorders, including depression and anxiety. Small molecule TRHR agonists or allosteric enhancers that are metabolically stable and able to cross the blood-brain barrier might serve as probes to elucidate the roles of brain TRH receptors in animal models, and might be valuable as lead compounds for the development of drugs to treat patients with central nervous system disorders.
# Upon TRHR-Gq activation in TRHR cells, intracellular calcium is released from stores in the endoplasmic reticulum. […] This validation screen measures compound-induced activation of calcium release.
# For the HTS assay freshly prepared cells are plated at a density of 2000/well in 3 ul of complete DMEM medium containing 10% serum in 1536-well plates and cultured over night at 37 C in a humidified incubator with 5% CO2. The next day, 2 ul of a no wash calcium dye (ABD Bioquest) was added to the cells and plates were incubated at room temperature for 1 hour. For the assay, assay plates were loaded into the FDSS kinetic plate reader. A 10 cycle (1 second/cycle) baseline measurement is taken and then the FDSS online 1536 pintool delivers 23 nl of compound library (as well as TRH controls) to the plate. The plate is measured for kinetically at 1 cycle/sec for 180 seconds and is considered to be the agonist portion of the assay (eg, compounds which activate a positive calcium response during this portion are flagged as potential agonists). Following the 180 second read, 1 ul of either an EC20 (positive modulation assay) is delivered by an onboard pipette head. Measurements are taken kinetically for an additional 180 seconds.
# TRHR FDSS Screening Protocol
# 1. Reagent, 3 uL 2000 cells/well 1536 TC treated Black plate in media containing 10% FCS
# 2. Time, 18 hours, 33.5C 5% CO2 (cells grown at 37C)
# 3. Reagent, 2 uL ABD fluo-8 Ca dye
# 4. Time, 30 min-1.5hrs hours, Room temp (6 plates/batch)
# 5. Detector, EX 480/EM 530C, FDSS 10 cycles baseline (1sec/cycle)
# 6. Compound, 23 nL of stock solution from library
# 7. Detector, EX 480/EM 530C, FDSS 230 cycles (1sec/cycle) Agonist mode
# 8. Compound, 1 ul EC20 of TRH made up in HEPES HBSS, 10 nM final
# 9. Detector, EX 480/EM 530C, FDSS 100 cycles (1sec/cycle) Potentiator mode
# Thyrotropin-releasing hormone receptor (Homo sapiens), sequence (P34981 whole entry, looked up): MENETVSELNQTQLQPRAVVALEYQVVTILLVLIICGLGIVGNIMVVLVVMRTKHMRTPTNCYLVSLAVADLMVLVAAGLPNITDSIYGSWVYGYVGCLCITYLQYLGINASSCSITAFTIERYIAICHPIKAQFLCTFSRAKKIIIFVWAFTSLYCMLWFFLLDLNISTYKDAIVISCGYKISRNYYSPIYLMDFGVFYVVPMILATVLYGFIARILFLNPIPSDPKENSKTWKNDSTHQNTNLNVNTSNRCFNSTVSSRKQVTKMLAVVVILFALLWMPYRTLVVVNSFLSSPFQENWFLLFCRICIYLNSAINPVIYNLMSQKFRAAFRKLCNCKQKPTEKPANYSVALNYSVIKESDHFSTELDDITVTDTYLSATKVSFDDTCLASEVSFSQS
row,SMILES,activation
1,CN1CCc2cc(O)c(O)cc2C(c2ccccc2)C1 (stereo not given),-0.188%
2,NCCSSCCN,-0.375%
3,CCCCCCCCCCCCCCCCCC(=O)OC(CC(=O)O)C[N+](C)(C)C (stereo not given),-0.5%
4,Cn1cc(C2=C(c3ccc(Cl)cc3Cl)C(=O)NC2=O)c2ccccc21,29.6%
5,COc1cc2c(CCNC(C)=O)c[nH]c2cc1Cl,0.375%
6,CN1CCc2cc(NC(=O)Nc3cccnc3)ccc21,-2.62%
7,N#C/C(=C\c1ccc(O)c(O)c1)C(=O)NCCCc1ccccc1,0.625%
8,Ic1ccc(N2CCN(Cc3c[nH]c4ncccc34)CC2)cc1,3.5%
9,Cn1c(=O)c2[nH]c(-c3ccccc3)nc2n(C)c1=O,0.875%
10,CC(=O)N[C@H](C(=O)O)C(C)(C)SN=O,0.812%
11,O=c1[nH]c2cc(C(F)(F)F)ccc2n1-c1cc(C(F)(F)F)ccc1O,1.88%
12,O=C(O)CNC(=O)C(CS)Cc1ccccc1 (stereo not given),0.625%
13,O=c1[nH]c2cc([N+](=O)[O-])c([N+](=O)[O-])cc2[nH]c1=O,1.31%
14,O=C(c1cc(O)c(O)c([N+](=O)[O-])c1)c1ccccc1F,-0.125%
15,NCCCCCCCCCCN,0.938%
16,C[N+](C)(CCCCCC[N+](C)(C)CCCN1C(=O)c2cccc3cccc(c23)C1=O)CCCN1C(=O)c2cccc3cccc(c23)C1=O,-0.188%
17,CCCCN1CCC(n2c(=O)[nH]c3ccccc32)CC1,1%
18,CN[C@H](CC(C)C)C(=O)N[C@H]1C(=O)N[C@@H](CC(N)=O)C(=O)N[C@H]2C(=O)N[C@H]3C(=O)N[C@H](C(=O)N[C@H](C(=O)O)c4cc(O)cc(O)c4-c4cc3ccc4O)[C@H](O)c3ccc(c(Cl)c3)Oc3cc2cc(c3O[C@@H]2O[C@H](CO)[C@@H](O)[C@H](O)[C@H]2O[C@H]2C[C@](C)(N)[C@H](O)[C@H](C)O2)Oc2ccc(cc2Cl)[C@H]1O,-0.312%
19,COc1cc(OC)c(/C=C2/C(=O)Nc3ccccc32)c(OC)c1,1.38%
20,CCCCCC(O)c1cccc(OCc2ccc3ccccc3n2)c1 (stereo not given),-5.62%

row,SMILES,activation
1,COC1=C(OC)C(=O)c2ccccc2C1=O,0.688%
2,Oc1cc(O)cc(/C=C/c2ccc(O)c(O)c2)c1,0.938%
3,c1ccc(-c2ccccn2)nc1,0%
4,CC(=O)SCC[N+](C)(C)C,0.875%
5,NC[C@@H]1O[C@H](C23CC4CC(CC(C4)C2)C3)Cc2c1ccc(O)c2O,8.12%
6,O=C(O)c1cc(=O)c2c(Cl)cc(Cl)cc2[nH]1,1.56%
7,S=C(S)OC1CC2CC1C1CCCC21 (stereo not given),0.125%
8,CC(COc1ccc(/C=C/c2ccccc2)cc1)[N+](C)(C)C (stereo not given),0.125%
9,O=Nc1ccc2oc(=O)ccc2c1,-0.5%
10,N=C(N)SCCc1ccc(CCSC(=N)N)cc1,1.12%
11,CN(C)CCC(c1ccc(Cl)cc1)c1ccccn1 (stereo not given),1.12%
12,NCCCS(=O)(=O)O,0.5%
13,COc1cc2nc(N3CCN(C(=O)OCc4ccccc4)C(C(=O)NC(C)(C)C)C3)nc(N)c2cc1OC (stereo not given),-3.06%
14,CC(C)NCC(O)COc1cccc2ccccc12 (stereo not given),2.25%
15,CN1C2CCC1CC(OC(=O)C(O)c1ccccc1)C2 (stereo not given),1.19%
16,Fc1ccc(C(OCCCc2cnc[nH]2)c2ccc(F)cc2)cc1,-5.06%
17,O=C(O)CC[C@@H](C(=O)O)N1C(=O)c2ccccc2C1=O,0.125%
18,O=C(/C=C/c1ccc(O)c(O)c1)OCCc1ccccc1,0.812%
19,N.N.O=C(O)C1(C(=O)O)CCC1.[Pt],-0.5%
20,COc1ccc(/C=C/C(=O)Nc2ccccc2C(=O)O)cc1OC,-5.44%
